Unmarked numbers belong to inactive results. Results filed as inconclusive are left out. Active and inactive are the calls of the source. Unless noted, the call rests on the fitted dose curve; in most records, active means well fitted curve in the direction sought with a large enough effect; inconclusive means small, poorly fitted or top-dose-only effect, or another doubt; inactive means no such curve, though single readings can be large; an effect the other way counts as inactive or inconclusive.
Experiments:
[1] = molecular target: Lysosomal acid glucosylceramidase (Homo sapiens) (UniProt P04062); test: Glucocerebrosidase-p2 (AID 348; in the data active means potency below about 10 µM; further: potency means the concentration at half of the fitted maximal effect); conditions: purified GBA, blue fluorogenic substrate, 40 min
Chain of Lysosomal acid glucosylceramidase (Homo sapiens) (P04062 whole entry, looked up): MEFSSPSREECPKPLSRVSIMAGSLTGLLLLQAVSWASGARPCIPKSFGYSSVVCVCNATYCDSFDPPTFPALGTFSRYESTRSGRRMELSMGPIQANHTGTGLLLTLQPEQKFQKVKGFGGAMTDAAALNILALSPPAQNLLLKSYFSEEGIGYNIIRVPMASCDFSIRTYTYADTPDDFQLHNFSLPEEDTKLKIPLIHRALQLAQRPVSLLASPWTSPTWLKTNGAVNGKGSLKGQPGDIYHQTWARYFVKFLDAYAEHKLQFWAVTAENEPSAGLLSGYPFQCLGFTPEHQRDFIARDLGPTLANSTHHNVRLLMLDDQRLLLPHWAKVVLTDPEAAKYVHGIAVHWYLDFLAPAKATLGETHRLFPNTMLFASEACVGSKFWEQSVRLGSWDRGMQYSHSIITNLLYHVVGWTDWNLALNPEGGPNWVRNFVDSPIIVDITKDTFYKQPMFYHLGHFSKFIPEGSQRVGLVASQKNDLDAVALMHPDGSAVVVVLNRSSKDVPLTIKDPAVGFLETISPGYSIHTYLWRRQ
Summary of the method: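 Normal human glucocerebrosidase (0.2 nM) with blue fluorogenic substrate (80 uM final) in citrate/phosphate pH 5.9 with 10mM sodium taurocholate, 0.01% tween-20; 40 min RT, NaOH/glycine stop; fluorescence Ex 365/Em 440; AC50 from a titration from 0.6 nM upwards.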

[2] = AP1 Signaling Pathway (AID 357; active means well fitted curve in either direction with a large enough effect, not every such curve was filed as active; further: on the % scale 0 is the no-effect control and ±100 the full control effect); conditions: ME-180 AP-1-bla reporter, EGF-induced, beta-lactamase ratio, 5 h; at 7.69 µM (top of the series) unless noted
Summary of the method: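 ME-180 cells with beta-lactamase reporter under AP-1 response element, stimulated with EC50 EGF; compounds tested in titration series, 5 h at 37 °C. CCF4 substrate added 2.5 h at room temperature; 460/530 nm emission ratio gave %activity and AC50.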

[3] = molecular target: Cytochrome P450 1A2 (Homo sapiens) (UniProt P05177); test: p450-cyp1a2 (AID 410; calls by dose curve; further: potency means the concentration at half of the fitted maximal effect;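 on activity change, negative = inhibition: -100% = full effect of reference inhibitor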)
Chain of Cytochrome P450 1A2 (Homo sapiens) (P05177 whole entry, looked up): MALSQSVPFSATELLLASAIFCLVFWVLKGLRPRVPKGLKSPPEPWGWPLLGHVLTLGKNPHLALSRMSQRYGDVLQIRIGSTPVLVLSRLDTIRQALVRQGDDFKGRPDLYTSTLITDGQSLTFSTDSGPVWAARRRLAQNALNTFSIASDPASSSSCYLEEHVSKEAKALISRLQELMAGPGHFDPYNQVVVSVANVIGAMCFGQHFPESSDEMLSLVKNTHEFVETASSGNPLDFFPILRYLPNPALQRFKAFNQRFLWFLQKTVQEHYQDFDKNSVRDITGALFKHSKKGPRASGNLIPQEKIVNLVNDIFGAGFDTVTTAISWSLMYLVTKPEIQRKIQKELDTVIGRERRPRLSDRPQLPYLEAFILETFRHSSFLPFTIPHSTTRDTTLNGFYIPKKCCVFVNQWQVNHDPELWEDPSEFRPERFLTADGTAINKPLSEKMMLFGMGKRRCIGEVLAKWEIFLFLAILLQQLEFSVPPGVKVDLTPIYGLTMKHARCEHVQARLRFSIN
Summary of the method: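 20nM CYP1A2, 100uM Luciferin-ME (=Km), 100mM KPO4; cpd 10 min RT; +NADPH regen, 60 min RT; stop/detect 20 min; luminescence. Normalized to furafylline 57 uM = full inhibition.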

[4] = NFAT Signaling Pathway (AID 444; active means well fitted curve in either direction with a large enough effect, not every such curve was filed as active;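 further: carbachol stimulus at about its EC50 of 1 µM final; on the % scale 0 is the no-effect control and ±100 the full control effect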); conditions: Jurkat NFAT-bla M1, carbachol, beta-lactamase ratio, 5 h; at 7.69 µM (top of the series) unless noted
Summary of the method: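 Read-out: CCF4 FRET ratio (460 nm/530 nm) after 1 h RT dye loading, used for %activity and AC50 from titration series. Cells: Jurkat NFAT-β-lactamase/M1 line, treated with compound plus 1 uM carbachol for 5 h, 37 °C.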

[5] = Stat Signaling Pathway (AID 446; active means well fitted curve in either direction with a large enough effect, not every such curve was filed as active;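 further: ME-180 cervical cancer cells given 40 pM IL-6 alongside compound; SIE-controlled beta-lactamase reporter measured as 460/530 nm FRET emission ratio; on the % scale 0 is the no-effect control and ±100 the full control effect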); conditions: ME-180 (cervical carcinoma) SIE beta-lactamase reporter, IL-6 stimulated, 5 h; at 7.69 µM (top of the series) unless noted
Summary of the method: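 Emission at 460 and 530 nm (excitation 405 nm) reports SIE-controlled beta-lactamase in ME-180 cells. Cells received compound with 40 pM IL-6 for 5 hrs at 37 C; data scaled between 300 pM IL-6 and 125 nM JAK-inhibitor controls.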

[6] = molecular target: Glucocorticoid receptor (Homo sapiens) (UniProt P04150); test: GR-GFP Redistribution (AID 450;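 active means compounds whose dose series gives a full or clear partial fitted curve of increased nuclear translocation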; further: potency means the concentration at half of the fitted maximal effect); conditions: U2OS GR-GFP nuclear translocation, laser cytometry, 2 h
Chain of Glucocorticoid receptor (Homo sapiens) (P04150 whole entry, looked up, the tested form may be a part): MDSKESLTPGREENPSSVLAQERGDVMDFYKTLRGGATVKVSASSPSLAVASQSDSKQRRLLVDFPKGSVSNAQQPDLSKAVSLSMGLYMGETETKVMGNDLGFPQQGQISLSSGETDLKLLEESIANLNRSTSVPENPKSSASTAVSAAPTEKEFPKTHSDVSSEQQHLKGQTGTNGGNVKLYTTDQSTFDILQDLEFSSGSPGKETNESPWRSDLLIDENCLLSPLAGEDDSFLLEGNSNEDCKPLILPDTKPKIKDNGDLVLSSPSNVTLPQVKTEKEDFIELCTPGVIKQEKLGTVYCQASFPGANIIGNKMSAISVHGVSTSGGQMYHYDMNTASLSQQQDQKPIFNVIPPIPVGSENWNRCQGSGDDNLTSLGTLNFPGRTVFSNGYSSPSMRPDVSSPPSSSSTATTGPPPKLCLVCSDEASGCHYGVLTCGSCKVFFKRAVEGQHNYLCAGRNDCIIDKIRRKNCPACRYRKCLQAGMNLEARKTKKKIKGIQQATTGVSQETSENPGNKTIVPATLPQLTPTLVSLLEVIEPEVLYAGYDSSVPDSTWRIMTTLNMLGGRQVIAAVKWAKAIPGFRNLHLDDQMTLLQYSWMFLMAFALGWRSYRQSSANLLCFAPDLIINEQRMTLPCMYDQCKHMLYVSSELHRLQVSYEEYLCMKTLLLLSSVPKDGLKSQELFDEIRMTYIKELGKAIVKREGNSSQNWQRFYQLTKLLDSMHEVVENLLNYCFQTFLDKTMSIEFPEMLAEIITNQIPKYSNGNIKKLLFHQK

[7] = molecular target: Glucocorticoid receptor (Homo sapiens) (UniProt P04150); test: GR-EFC Redistribution (AID 451; calls by dose curve; further: potency means the concentration at half of the fitted maximal effect); conditions: CHO-K1 GR-EFC translocation, beta-gal luminescence, 2 h
Summary of the method: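 Translocation of GR-ED fusion to nuclear EA restores b-gal, read by luminescence after 1 h room-temperature detection. Engineered CHO-K1 biosensor cells, 1,000/well, exposed 2 h at 37 C to titrations up to 46 uM final.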

[8] = molecular target: Mitogen-activated protein kinase 10 (Mus musculus) (UniProt Q61831); test: JNK3 AlphaScreen Assay (AID 530; active means well fitted curve in either direction with a large enough effect, not every such curve was filed as active;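 further: kinase came from lysate of stimulated human HepG2 cells; signal reports phosphorylation of biotinylated GST-cJun 1-79 at Ser73 with 10 µM ATP; on the % scale 0 is the no-effect control and ±100 the full control effect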)
Summary of the method: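 Kinase buffer: 20 mM Tris-HCl pH 7.6, 10 mM MgCl2, 1 mM DTT, 0.1 mM Na3VO4, 0.01% Tween-20; ATP 10 uM. Substrate biotin-GST-cJun(1-79), enzyme from activated HepG2 lysates. Detection by Ser73 phospho-antibody AlphaScreen.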

[9] = molecular target: 3',5'-cyclic-AMP phosphodiesterase 4B (Homo sapiens) (UniProt Q07343); test: qHTS Assay for Inhibitors of PDE-IV (AID 607; active means well fitted activation curve with a large enough effect in the main read-out, with a control signal flat, not every such curve was filed as active; further: % of control where 0% means no effect)
Chain of 3',5'-cyclic-AMP phosphodiesterase 4B (Homo sapiens) (Q07343 whole entry, looked up): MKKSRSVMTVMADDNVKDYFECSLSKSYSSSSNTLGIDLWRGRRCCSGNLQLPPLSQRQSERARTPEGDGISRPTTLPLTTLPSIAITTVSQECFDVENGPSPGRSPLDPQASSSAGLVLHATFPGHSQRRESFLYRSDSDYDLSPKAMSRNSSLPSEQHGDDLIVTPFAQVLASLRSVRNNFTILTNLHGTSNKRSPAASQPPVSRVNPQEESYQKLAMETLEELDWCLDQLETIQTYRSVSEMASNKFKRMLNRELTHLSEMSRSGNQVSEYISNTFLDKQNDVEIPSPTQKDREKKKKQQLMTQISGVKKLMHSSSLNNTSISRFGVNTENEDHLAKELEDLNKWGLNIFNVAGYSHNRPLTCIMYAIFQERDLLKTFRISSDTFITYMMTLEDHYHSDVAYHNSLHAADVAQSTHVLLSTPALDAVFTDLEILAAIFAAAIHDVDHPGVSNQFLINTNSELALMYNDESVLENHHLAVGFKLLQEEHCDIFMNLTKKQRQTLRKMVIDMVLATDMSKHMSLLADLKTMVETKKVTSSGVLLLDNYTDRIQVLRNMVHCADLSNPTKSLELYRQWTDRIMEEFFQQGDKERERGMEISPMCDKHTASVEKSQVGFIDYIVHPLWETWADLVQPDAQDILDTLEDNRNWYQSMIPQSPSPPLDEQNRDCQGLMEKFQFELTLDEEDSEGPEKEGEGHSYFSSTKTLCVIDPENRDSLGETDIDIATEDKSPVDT
Summary of the method: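 The readout is membrane depolarisation from a cAMP-sensing CNG channel, detected with a potential dye at ex 535/em 590. Cells were HEK293-derived (endogenous PDE-IV) at 1000 cells/well, titrated up to 22.9 uM final.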

[10] = molecular target: Dual specificity protein kinase CLK4 (Homo sapiens) (UniProt Q9HAZ1); test: qHTS Assay for Inhibitors of CDC-like Kinase 4 (Kinase-Glo Assay) (AID 1770); further: nearly all actives have a fitted effect of over 65% in size; further: potency means the concentration at half of the fitted maximal effect
Chain of Dual specificity protein kinase CLK4 (Homo sapiens) (Q9HAZ1 whole entry, looked up): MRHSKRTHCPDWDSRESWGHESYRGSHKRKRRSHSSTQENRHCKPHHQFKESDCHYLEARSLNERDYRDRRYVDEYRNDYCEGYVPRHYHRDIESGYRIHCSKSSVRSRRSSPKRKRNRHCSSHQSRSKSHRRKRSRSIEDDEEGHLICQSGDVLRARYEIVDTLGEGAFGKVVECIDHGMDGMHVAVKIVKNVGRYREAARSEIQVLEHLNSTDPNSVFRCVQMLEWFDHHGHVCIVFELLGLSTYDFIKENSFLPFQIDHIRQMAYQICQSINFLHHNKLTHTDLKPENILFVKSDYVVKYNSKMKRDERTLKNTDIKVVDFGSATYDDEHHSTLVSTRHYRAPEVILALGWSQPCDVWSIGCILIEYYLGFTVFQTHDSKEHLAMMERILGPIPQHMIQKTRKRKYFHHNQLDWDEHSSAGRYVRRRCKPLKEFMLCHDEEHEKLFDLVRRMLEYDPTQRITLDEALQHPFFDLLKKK
Summary of the method: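 Recombinant human Clk4 (25 nM) phosphorylated RS repeat peptide (100 uM) with 1 uM ATP in Tris pH 7.5/MgCl2/EGTA/DTT/Triton buffer for 4.5 h at room temperature. Residual ATP was quantified by Kinase-Glo luciferase luminescence.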

[11] = molecular target: Dual specificity protein kinase CLK4 (Homo sapiens) (UniProt Q9HAZ1); test: qHTS Assay for Inhibitors of CDC-like Kinase 4 (ADP-Glo Assay) (AID 1771); further: nearly all actives have a fitted effect of over 70% in size; further: potency means the concentration at half of the fitted maximal effect
Summary of the method: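 25 nM Clk4, 100 uM RS peptide, 1 uM ATP (final); 2 mM MgCl2, 0.5 mM EGTA, 2.5 mM DTT, 0.01% Triton X-100; 1 hr RT. ADP-Glo readout: ATP depletion 45 min, conversion/luciferase 30 min, luminescence.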

[12] = molecular target: Dual specificity protein kinase CLK4 (Homo sapiens) (UniProt Q9HAZ1); test: qHTS Assay for Inhibitors of CDC-like Kinase 4 (ADP-FP Assay) (AID 1795); further: nearly all actives have a fitted effect of over 60% in size; further: potency means the concentration at half of the fitted maximal effect
Summary of the method: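 Recombinant human Clk4 (6.25 nM) phosphorylated RS repeat peptide (100 uM) with 1 uM ATP in Tris pH 7.5/MgCl2/EGTA/DTT/Triton buffer for one hour. ADP was quantified by Transcreener competitive fluorescence polarization against an ADP calibration curve.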

[13] = molecular target: Ubiquitin carboxyl-terminal hydrolase 1 (Homo sapiens) (UniProt O94782); test: Inhibitors of USP1/UAF1: Pilot qHTS (AID 504865);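 further: rhodamine fluorescence freed from ubiquitin-rhodamine substrate followed over time; top concentration of the series differs between compounds; on the % scale 0 is the no-effect control and ±100 the full control effect; nearly all actives have a fitted effect of over 35% in size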
Chain of Ubiquitin carboxyl-terminal hydrolase 1 (Homo sapiens) (O94782 whole entry, looked up): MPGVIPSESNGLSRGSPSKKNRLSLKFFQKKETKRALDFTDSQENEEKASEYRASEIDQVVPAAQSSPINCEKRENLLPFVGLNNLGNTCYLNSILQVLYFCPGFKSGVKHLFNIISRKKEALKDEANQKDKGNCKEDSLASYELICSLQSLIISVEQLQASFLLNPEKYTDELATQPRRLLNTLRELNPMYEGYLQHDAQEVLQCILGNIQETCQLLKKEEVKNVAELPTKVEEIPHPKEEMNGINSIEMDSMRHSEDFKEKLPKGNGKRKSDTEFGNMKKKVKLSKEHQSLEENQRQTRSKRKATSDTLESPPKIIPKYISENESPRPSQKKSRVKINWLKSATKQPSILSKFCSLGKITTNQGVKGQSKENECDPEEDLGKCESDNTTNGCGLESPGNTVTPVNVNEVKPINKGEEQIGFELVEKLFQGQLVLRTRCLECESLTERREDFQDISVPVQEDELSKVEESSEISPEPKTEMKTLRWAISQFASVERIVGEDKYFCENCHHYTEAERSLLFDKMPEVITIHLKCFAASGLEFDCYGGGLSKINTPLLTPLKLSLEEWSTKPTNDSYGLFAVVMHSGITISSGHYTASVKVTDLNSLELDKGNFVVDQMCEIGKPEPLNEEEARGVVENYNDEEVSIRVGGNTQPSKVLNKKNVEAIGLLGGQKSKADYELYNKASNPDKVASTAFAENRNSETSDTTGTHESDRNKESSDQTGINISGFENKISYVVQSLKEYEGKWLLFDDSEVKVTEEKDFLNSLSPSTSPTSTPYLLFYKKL
Summary of the method: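 USP1/UAF1 complex (1nM) preincubated with compound 15 min at room temperature, then Ub-Rho substrate (150nM final) added. Fluorescence read kinetically at 480/540 nm, 6 reads every 60 seconds. Buffer: 50mM HEPES pH 7.8, 0.5mM EDTA, 0.1 mg/ml BSA, 1mM TCEP, 0.01% Tween-20.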

[14] = Primary qHTS for small molecule stabilizers of the endoplasmic reticulum resident proteome: Secreted ER Calcium Modulated Protein (SERCaMP) assay (AID 1508630); further: on the % scale 0 is the no-effect control and ±100 the full control effect
Summary of the method: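 The SH-SY5Y reporter protocol was run at 3 concentrations up to 38.3 uM (primary) or 11 concentrations (follow-up): 16 h compound, 100 nM thapsigargin for 4 h, then extracellular luciferase luminescence.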

[15] = molecular target: Cytochrome P450 3A4 (Homo sapiens) (UniProt P08684); test: qHTS Assay for Inhibitors and Substrates of Cytochrome P450 3A4 (AID 884); further: potency means the concentration at half of the fitted maximal effect; nearly all actives have a fitted effect of over 50% in size
Chain of Cytochrome P450 3A4 (Homo sapiens) (P08684 whole entry, looked up): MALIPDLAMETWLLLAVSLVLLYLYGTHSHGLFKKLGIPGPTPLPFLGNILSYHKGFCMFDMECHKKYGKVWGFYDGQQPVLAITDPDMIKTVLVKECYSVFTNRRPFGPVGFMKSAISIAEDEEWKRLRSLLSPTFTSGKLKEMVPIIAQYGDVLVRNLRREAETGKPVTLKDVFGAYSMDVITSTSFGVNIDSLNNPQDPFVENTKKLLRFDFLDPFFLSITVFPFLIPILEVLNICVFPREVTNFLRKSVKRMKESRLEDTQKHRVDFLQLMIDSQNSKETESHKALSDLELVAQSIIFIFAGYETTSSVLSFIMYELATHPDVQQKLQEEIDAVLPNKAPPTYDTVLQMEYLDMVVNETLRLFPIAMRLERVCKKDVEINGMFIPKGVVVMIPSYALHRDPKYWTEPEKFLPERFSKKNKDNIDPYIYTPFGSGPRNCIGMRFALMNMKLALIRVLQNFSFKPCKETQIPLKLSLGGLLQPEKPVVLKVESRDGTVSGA
Summary of the method: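 Luminescent readout of luciferin produced by CYP3A4 (20 nM) dealkylation of Luciferin-PPXE, 25 uM (its KM). NADPH-driven reaction ran 60 min at RT after 10 min compound preincubation; data scaled to 57 uM ketoconazole as 100% inhibition.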

[16] = molecular target: Cytochrome P450 3A4 (Homo sapiens) (UniProt P08684); test: qHTS Assay for Activators of Cytochrome P450 3A4 (AID 885); further: nearly all actives have a fitted effect of over 65% in size
Summary of the method: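 Activators are scored by enhanced luminescence from CYP3A4 conversion of luciferin-PPXE (25uM, equal to KM) to luciferin, after 60 min at RT with an NADPH-regenerating system.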

| Structure (SMILES) | Potency [1] [µM] | activity change, negative = inhibition [2] [%] | Potency [3] | activity change, negative = inhibition [4] [%] | activity, negative = inhibition [5] [%] | Potency [6] [µM] | Potency [7] [µM] | Potency [8] | Potency [9] | Potency [10] | Potency [11] | Potency [12] | Potency [13] | outcome [14] | Potency [15] | Potency [16] |
| --- | --- | --- | --- | --- | --- | --- | --- | --- | --- | --- | --- | --- | --- | --- | --- | --- |
| COc1ccc(Nc2ncc3nc(-c4cccs4)c(=O)n(Cc4cccc(OC)c4)c3n2)cc1 | > 11.4 | -12.3 | inactive | -11.6 | -8.74 | > 9.22 | > 46 | inactive | inactive | inactive | inactive | inactive | inactive | inactive | – | – |
| Cc1ccccc1-c1cncnc1NCc1cccnc1 | > 11.4 | -2.76 | 15.8 µM (active) | -14.1 | 4.91 | > 46 | > 46 | inactive | inactive | inactive | inactive | inactive | inactive | inactive | 0.631 µM (active) | inactive |
| CNc1nc(-c2cccnc2)nc2ccccc12 | > 11.4 | 14.7 | 0.1 µM (active) | 2.11 | -3.74 | > 46 | > 46 | inactive | inactive | 4.47 µM (active) | 6.31 µM (active) | 3.98 µM (active) | inactive | inactive | 6.31 µM (active) | inactive |
| CCNc1ncc2nc(-c3cn(C)c4ccccc34)c(=O)n(Cc3cccs3)c2n1 | > 11.4 | -13.1 | 6.31 µM (active) | 8.06 | 23.5 | > 9.22 | > 46 | inactive | inactive | inactive | inactive | inactive | inactive | inactive | – | – |
| N#Cc1cccc(-c2ccc3ncnc(NC4CCNCC4)c3c2)c1 | > 11.4 | -6.77 | 15.8 µM (active) | 3.08 | -3.89 | > 46 | > 46 | inactive | inactive | 12.6 µM (active) | 14.1 µM (active) | 14.1 µM (active) | inactive | inactive | – | – |
| COc1ccc(CNc2ncncc2-c2c(C)noc2C)c(OC)c1 | > 11.4 | -10.6 | 25.1 µM (active) | 9.48 | 2.92 | > 46 | > 46 | inactive | inactive | inactive | inactive | inactive | inactive | inactive | 1.26 µM (active) | inactive |

Source: PubChem BioAssay (NCATS)
